Reference: PubChem BioAssay
For some assays here: Results with a measured potency or affinity are listed apart. Activity calls are given as the source filed them. How the calls were made is not given here.

target: Plasmodium falciparum protein kinase 6 (PK6, PF3D7_1337100) (UniProt Q8IDW1); assay: PfPK6 kinase inhibitors, biochemical, TCAMS library (AID 1159586); settings: recombinant PfPK6, Kinase-Glo ATP depletion luminescence
Sequence (Q8IDW1 1-305): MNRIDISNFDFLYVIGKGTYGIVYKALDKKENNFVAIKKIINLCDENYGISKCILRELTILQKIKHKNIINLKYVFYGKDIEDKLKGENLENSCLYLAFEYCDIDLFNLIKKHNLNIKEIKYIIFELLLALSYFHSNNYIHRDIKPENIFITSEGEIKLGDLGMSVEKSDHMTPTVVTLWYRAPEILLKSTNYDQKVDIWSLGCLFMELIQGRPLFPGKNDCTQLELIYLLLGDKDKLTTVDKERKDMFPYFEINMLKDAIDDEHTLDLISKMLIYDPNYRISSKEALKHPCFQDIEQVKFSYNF

Question: How did the outcome turn out when `Cc1[nH]c(C)c(-c2ccc(OCc3cc(C(F)(F)F)cc(C(F)(F)F)c3)nc2)c(=O)c1Cl` was run?
Answer: inactive

Question: With `COc1cc(C)c(NC(=O)c2cccc3c(=O)c(C)c(-c4ccccc4)oc23)cc1OC` as the molecule, how does the outcome read?
Answer: inactive

Question: Which outcome does the source give for `Cc1c(CNCCCNc2cc(=O)c3ccccc3[nH]2)sc(C(F)F)c1Br` here?
Answer: inactive

Question: For `C[C@@H](C(N)=O)N1CCCCC1c1ccc(OCc2cccc(F)c2)cc1` (stereo not given in full), which outcome is on record?
Answer: inactive

Question: `O=[N+]([O-])c1ccc2c(-c3ccccc3)c(-c3ccccc3)n(O)c2c1` was tested. Which outcome did it give?
Answer: inactive

Question: `CN1CCC(c2c[nH]c3ccc(NC(=O)Nc4ccc(-c5ccncc5)cc4Cl)cc23)CC1` was tested. Which outcome did it give?
Answer: inactive

Question: How did the outcome turn out when `O=C(Nc1ccc(Cl)c(Cl)c1)N1CCc2cc3nccc(N4CCN5CCC[C@H]5C4)c3cc21` was run?
Answer: inactive

Question: How did the outcome turn out when `CNC(=O)c1cnc(Nc2ccc(OCC(O)CN(C)C)cc2)nc1Nc1cccc(OC)c1` (stereo not given) was run?
Answer: inactive

Question: How did the outcome turn out when `CC(=O)Nc1ccc(CN(Cc2ccc(OC(C)(C)C)cc2)Cc2ccc3c(c2)OCCO3)cc1` was run?
Answer: inactive

Question: Which outcome does the source give for `O=C(NCC1CCC(C(=O)NCc2cccc(C(F)(F)F)c2)CC1)c1ccc(O)c(-c2ccc(Cl)c(Cl)c2)c1` (stereo not given) here?
Answer: inactive

Question: How did the outcome turn out when `CC1(C)N=C(N)N=C(N)N1c1ccc(Cl)c(Cl)c1` was run?
Answer: inactive

Question: With `CCOc1ccc(-c2cc3nc(C4CCNCC4)c(C(=O)Nc4ccc(C)cc4Cl)cn3n2)cc1` as the molecule, how does the outcome read?
Answer: inactive

Question: Which outcome does the source give for `O=C(/C=C/c1ccc(Cl)c(Cl)c1)NCCCCCN1CCCC(C(=O)Nc2cccc(Cl)c2)C1` (stereo not given) here?
Answer: inactive

Question: For `N#Cc1cccc(-c2cccc(C(=O)NC3CCC(CCN4CCc5ccc(C#N)cc5CC4)CC3)c2)c1` (stereo not given), which outcome is on record?
Answer: inactive

Question: With `COc1cccc2c(NCc3ccccc3)nc(NCCCN3CCCCC3C)nc12` (stereo not given) as the molecule, how does the outcome read?
Answer: inactive

Question: `COc1cc(C=CC(=O)N2CCC(CCN3CCC(c4c[nH]c5ccccc45)CC3)CC2)cc(OC)c1` was tested. Which outcome did it give?
Answer: inactive

Question: `Cc1cc(Cl)ccc1OC(C)C(=O)N1CCc2ccccc21` (stereo not given) was tested. Which outcome did it give?
Answer: inactive

Question: Which outcome does the source give for `Cc1nc(-c2cccc(Nc3nccc(NCC(O)c4ccccc4)n3)c2)cs1` (stereo not given) here?
Answer: inactive

Question: Which outcome does the source give for `CC(C)(C)c1ccc(S(=O)(=O)Nc2ccccc2Cn2nc(N3CCNCC3)ccc2=O)cc1` here?
Answer: inactive

Question: How did the outcome turn out when `CCn1ccc2c(N3CCCS3(=O)=O)cc(C(=O)N[C@@H](Cc3ccccc3)[C@H](O)CNC(C)(C)CCCC(C)C)cc21` was run?
Answer: inactive

Question: With `O=C(CC(=O)C(F)(F)F)c1ccccc1[N+](=O)[O-]` as the molecule, how does the outcome read?
Answer: inactive

Question: With `CCOc1ccc(Br)cc1/C=C/C(=O)Nc1ccc2c(c1)CN(C)CCC2` as the molecule, how does the outcome read?
Answer: inactive

Question: With `COc1ccc2nccc(NN=Cc3ccccc3)c2c1` as the molecule, how does the outcome read?
Answer: inactive

Question: Which outcome does the source give for `CN(C(=O)/C=C/c1cc(C(F)(F)F)ccc1F)C1CCN(CCCCCNC(=O)/C=C/c2ccc(Cl)c(Cl)c2)CC1` here?
Answer: inactive

Question: `Nc1cnc(C#Cc2cc3ncnc(N(CCN4CCOCC4)c4ccc(OCc5cccc(F)c5)c(Cl)c4)c3s2)cn1` was tested. Which outcome did it give?
Answer: inactive

Question: How did the outcome turn out when `Cc1nnsc1C(=O)Nc1ccc(-c2cccc(-c3nc4c(C)cccc4[nH]3)c2)cc1` was run?
Answer: inactive

Question: For `O=[N+]([O-])c1ccc(C(O)CNCCc2ccccc2)cc1OCc1ccccc1` (stereo not given), which outcome is on record?
Answer: inactive

Question: Which outcome does the source give for `COc1cc2ccccc2c(OC)c1CCNCCCCNCCc1c(OC)cc2ccccc2c1OC` here?
Answer: inactive

Question: With `COc1ccc(Cl)cc1N1CCN(CCCNC(=O)c2ccc(-c3nc4cc(Cl)c(F)cc4[nH]3)c(F)c2)CC1` as the molecule, how does the outcome read?
Answer: inactive

Question: Which outcome does the source give for `c1ccc2c(c1)CN(Cc1cc3ccccc3[nH]1)CC1(CCN(Cc3c[nH]c4cnccc34)CC1)O2` here?
Answer: inactive

Question: Which outcome does the source give for `Oc1ccc(CCNc2nc(NCCCOc3cccc(CN4CCCCC4)c3Cl)nc(N3CCNCC3)n2)cc1` here?
Answer: inactive

Question: For `O=C(CC1CCCC1)Nc1ccc2c(c1)CCC2`, which outcome is on record?
Answer: inactive

Question: For `CCN1CCN(C(=O)NC(C(=O)N(C)Cc2ccc(-c3ccc(C(F)(F)F)cc3)cc2)c2cccs2)C(=O)C1=O` (stereo not given), which outcome is on record?
Answer: inactive

Question: With `Oc1c(CN2CCC(Cc3ccccc3)CC2)cc(Cl)c2cccnc12` as the molecule, how does the outcome read?
Answer: inactive

Question: How did the outcome turn out when `C=C[C@]1(C)C[C@@H](OC(=O)NC(=O)CCCS(=O)(=O)c2nnc(C)s2)[C@]2(C)[C@H](C)CC[C@]3(CCC(=O)[C@H]32)[C@@H](C)[C@@H]1O` was run?
Answer: inactive

Question: Which outcome does the source give for `COc1c(C2CCN(CCCCNC(=O)c3ccc(-c4ccc(C(=O)C(F)(F)F)cc4)cc3)CC2)ccc2c1CCCC2` here?
Answer: inactive

Question: For `O=C(NC1CCCc2ccccc21)C1CCCN(C(=O)c2ccc(O)c(-c3ccc(Cl)c(Cl)c3)c2)C1` (stereo not given), which outcome is on record?
Answer: inactive

Question: How did the outcome turn out when `CC(=O)Nc1ncc(C(=O)Nc2cccc(-c3cccc(-c4nc5ccccc5[nH]4)c3)c2)s1` was run?
Answer: inactive

Question: For `CCN(CC)C(=O)C1CCCN(C(=O)Nc2cc(C(F)(F)F)cc(C(F)(F)F)c2)C1` (stereo not given), which outcome is on record?
Answer: inactive

Question: With `CCC(C)NS(=O)(=O)c1ccc2nc(Nc3ccc(C)cc3)n([C@H](C)C(C)(C)C)c2c1` (stereo not given in full) as the molecule, how does the outcome read?
Answer: inactive

target: Protein kinase 7 (PK7), Plasmodium falciparum 3D7 (PF3D7_0213400) (UniProt Q7YTF7); assay: inhibition of Plasmodium PK7 catalytic activity – biochemical, TCAMS antimalarial set, Kinase-Glo luminescence (AID 1159587); settings: recombinant PfPK7, Kinase-Glo ATP depletion luminescence
Sequence (Q7YTF7 1-343): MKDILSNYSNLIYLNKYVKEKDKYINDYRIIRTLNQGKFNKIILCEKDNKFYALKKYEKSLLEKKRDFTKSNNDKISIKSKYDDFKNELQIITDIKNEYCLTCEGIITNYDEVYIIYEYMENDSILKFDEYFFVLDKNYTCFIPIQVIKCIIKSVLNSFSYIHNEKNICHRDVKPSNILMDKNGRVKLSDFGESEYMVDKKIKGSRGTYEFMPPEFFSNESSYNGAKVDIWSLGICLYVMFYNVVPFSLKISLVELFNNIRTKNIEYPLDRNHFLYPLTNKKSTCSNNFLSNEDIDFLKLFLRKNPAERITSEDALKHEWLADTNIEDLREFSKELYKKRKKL

Question: How did the outcome turn out when `Cc1[nH]c(C)c(-c2ccc(OCc3cc(C(F)(F)F)cc(C(F)(F)F)c3)nc2)c(=O)c1Cl` was run?
Answer: inactive

Question: For `COc1cc(C)c(NC(=O)c2cccc3c(=O)c(C)c(-c4ccccc4)oc23)cc1OC`, which outcome is on record?
Answer: inactive

Question: For `Cc1c(CNCCCNc2cc(=O)c3ccccc3[nH]2)sc(C(F)F)c1Br`, which outcome is on record?
Answer: inactive

Question: For `C[C@@H](C(N)=O)N1CCCCC1c1ccc(OCc2cccc(F)c2)cc1` (stereo not given in full), which outcome is on record?
Answer: inactive

Question: With `O=[N+]([O-])c1ccc2c(-c3ccccc3)c(-c3ccccc3)n(O)c2c1` as the molecule, how does the outcome read?
Answer: inactive

Question: With `CN1CCC(c2c[nH]c3ccc(NC(=O)Nc4ccc(-c5ccncc5)cc4Cl)cc23)CC1` as the molecule, how does the outcome read?
Answer: inactive

Question: `O=C(Nc1ccc(Cl)c(Cl)c1)N1CCc2cc3nccc(N4CCN5CCC[C@H]5C4)c3cc21` was tested. Which outcome did it give?
Answer: inactive

Question: How did the outcome turn out when `CNC(=O)c1cnc(Nc2ccc(OCC(O)CN(C)C)cc2)nc1Nc1cccc(OC)c1` (stereo not given) was run?
Answer: inactive

Question: `CC(=O)Nc1ccc(CN(Cc2ccc(OC(C)(C)C)cc2)Cc2ccc3c(c2)OCCO3)cc1` was tested. Which outcome did it give?
Answer: inactive

Question: Which outcome does the source give for `O=C(NCC1CCC(C(=O)NCc2cccc(C(F)(F)F)c2)CC1)c1ccc(O)c(-c2ccc(Cl)c(Cl)c2)c1` (stereo not given) here?
Answer: inactive

Question: For `CC1(C)N=C(N)N=C(N)N1c1ccc(Cl)c(Cl)c1`, which outcome is on record?
Answer: inactive

Question: `CCOc1ccc(-c2cc3nc(C4CCNCC4)c(C(=O)Nc4ccc(C)cc4Cl)cn3n2)cc1` was tested. Which outcome did it give?
Answer: inactive

Question: How did the outcome turn out when `O=C(/C=C/c1ccc(Cl)c(Cl)c1)NCCCCCN1CCCC(C(=O)Nc2cccc(Cl)c2)C1` (stereo not given) was run?
Answer: inactive

Question: Which outcome does the source give for `N#Cc1cccc(-c2cccc(C(=O)NC3CCC(CCN4CCc5ccc(C#N)cc5CC4)CC3)c2)c1` (stereo not given) here?
Answer: inactive

Question: `COc1cccc2c(NCc3ccccc3)nc(NCCCN3CCCCC3C)nc12` (stereo not given) was tested. Which outcome did it give?
Answer: inactive

Question: `COc1cc(C=CC(=O)N2CCC(CCN3CCC(c4c[nH]c5ccccc45)CC3)CC2)cc(OC)c1` was tested. Which outcome did it give?
Answer: inactive

Question: For `Cc1cc(Cl)ccc1OC(C)C(=O)N1CCc2ccccc21` (stereo not given), which outcome is on record?
Answer: inactive

Question: Which outcome does the source give for `Cc1nc(-c2cccc(Nc3nccc(NCC(O)c4ccccc4)n3)c2)cs1` (stereo not given) here?
Answer: inactive

Question: How did the outcome turn out when `CC(C)(C)c1ccc(S(=O)(=O)Nc2ccccc2Cn2nc(N3CCNCC3)ccc2=O)cc1` was run?
Answer: inactive

Question: For `CCn1ccc2c(N3CCCS3(=O)=O)cc(C(=O)N[C@@H](Cc3ccccc3)[C@H](O)CNC(C)(C)CCCC(C)C)cc21`, which outcome is on record?
Answer: inactive

Question: For `O=C(CC(=O)C(F)(F)F)c1ccccc1[N+](=O)[O-]`, which outcome is on record?
Answer: inactive

Question: How did the outcome turn out when `CCOc1ccc(Br)cc1/C=C/C(=O)Nc1ccc2c(c1)CN(C)CCC2` was run?
Answer: inactive

Question: For `COc1ccc2nccc(NN=Cc3ccccc3)c2c1`, which outcome is on record?
Answer: inactive

Question: `CN(C(=O)/C=C/c1cc(C(F)(F)F)ccc1F)C1CCN(CCCCCNC(=O)/C=C/c2ccc(Cl)c(Cl)c2)CC1` was tested. Which outcome did it give?
Answer: inactive

Question: `Nc1cnc(C#Cc2cc3ncnc(N(CCN4CCOCC4)c4ccc(OCc5cccc(F)c5)c(Cl)c4)c3s2)cn1` was tested. Which outcome did it give?
Answer: inactive

Question: `Cc1nnsc1C(=O)Nc1ccc(-c2cccc(-c3nc4c(C)cccc4[nH]3)c2)cc1` was tested. Which outcome did it give?
Answer: inactive

Question: Which outcome does the source give for `O=[N+]([O-])c1ccc(C(O)CNCCc2ccccc2)cc1OCc1ccccc1` (stereo not given) here?
Answer: inactive

Question: For `COc1cc2ccccc2c(OC)c1CCNCCCCNCCc1c(OC)cc2ccccc2c1OC`, which outcome is on record?
Answer: inactive

Question: `COc1ccc(Cl)cc1N1CCN(CCCNC(=O)c2ccc(-c3nc4cc(Cl)c(F)cc4[nH]3)c(F)c2)CC1` was tested. Which outcome did it give?
Answer: inactive

Question: For `c1ccc2c(c1)CN(Cc1cc3ccccc3[nH]1)CC1(CCN(Cc3c[nH]c4cnccc34)CC1)O2`, which outcome is on record?
Answer: inactive

Question: For `Oc1ccc(CCNc2nc(NCCCOc3cccc(CN4CCCCC4)c3Cl)nc(N3CCNCC3)n2)cc1`, which outcome is on record?
Answer: inactive

Question: With `O=C(CC1CCCC1)Nc1ccc2c(c1)CCC2` as the molecule, how does the outcome read?
Answer: inactive

Question: For `CCN1CCN(C(=O)NC(C(=O)N(C)Cc2ccc(-c3ccc(C(F)(F)F)cc3)cc2)c2cccs2)C(=O)C1=O` (stereo not given), which outcome is on record?
Answer: inactive

Question: Which outcome does the source give for `Oc1c(CN2CCC(Cc3ccccc3)CC2)cc(Cl)c2cccnc12` here?
Answer: inactive

Question: Which outcome does the source give for `C=C[C@]1(C)C[C@@H](OC(=O)NC(=O)CCCS(=O)(=O)c2nnc(C)s2)[C@]2(C)[C@H](C)CC[C@]3(CCC(=O)[C@H]32)[C@@H](C)[C@@H]1O` here?
Answer: inactive

Question: Which outcome does the source give for `COc1c(C2CCN(CCCCNC(=O)c3ccc(-c4ccc(C(=O)C(F)(F)F)cc4)cc3)CC2)ccc2c1CCCC2` here?
Answer: inactive

Question: For `O=C(NC1CCCc2ccccc21)C1CCCN(C(=O)c2ccc(O)c(-c3ccc(Cl)c(Cl)c3)c2)C1` (stereo not given), which outcome is on record?
Answer: inactive

Question: Which outcome does the source give for `CC(=O)Nc1ncc(C(=O)Nc2cccc(-c3cccc(-c4nc5ccccc5[nH]4)c3)c2)s1` here?
Answer: inactive

Question: With `CCN(CC)C(=O)C1CCCN(C(=O)Nc2cc(C(F)(F)F)cc(C(F)(F)F)c2)C1` (stereo not given) as the molecule, how does the outcome read?
Answer: inactive

Question: Which outcome does the source give for `CCC(C)NS(=O)(=O)c1ccc2nc(Nc3ccc(C)cc3)n([C@H](C)C(C)(C)C)c2c1` (stereo not given in full) here?
Answer: inactive
